# Rows were chosen to be rich in hits. Some 4.5% of all compounds tested hit in one or more screens of this group.
# tim23-1 inh: inhibits growth of tim23-1 mutant yeast; S. cerevisiae tim23-1 growth, BacTiter-Glo luminescence, 24 h; inhibition, % at 20 µM; 330,000 tested, 1.3% active;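 active = growth inhibition of the mutant yeast at or above 50%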;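 note: temperature-sensitive mutant grown at 25 °C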
# TIM10 inh: growth inhibitors of TIM10 yeast strain; S. cerevisiae TIM10 strain growth, BacTiter-Glo luminescence, 24 h; inhibition, % at 10 µM; 330,000 tested, 1.4% active; AID 463195;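 active = inhibition of 40% or more at the single tested concentration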;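 note: wild-type TIM10 isogenic control strain grown at permissive 25 °C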
# tim10-1 inh: inhibits growth of tim10-1 mutant yeast | S. cerevisiae tim10-1 ts strain growth, BacTiter-Glo, 24 h | inhibition, % at 20 µM | 330,000 tested, 2.2% active | AID 463190;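 active = inhibition of at least 40%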;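 note: mutant grown at 25 °C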
# NALP3 yeast inh: blocks the NALP3 inflammasome reconstituted in yeast | Yeast reconstituted NLRP3/ASC/caspase-1, beta-gal luminescence, 24 h | inhibition, % at 10 µM | 330,000 tested, 0.39% active;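 active = inhibition of 50% or more; inactive = inhibition below 50%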
# PfHsp90 yeast 2: inhibits growth of yeast expressing Plasmodium falciparum Hsp90; S. cerevisiae expressing PfHsp90, BacTiter-Glo ATP, 48 h; yeast lacking PDR1 and PDR3 efflux regulators; inhibition, % at 9.4 µM; 310,000 tested, 0.32% active; AID 504621;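 active = every replicate shows inhibition above about 80%, whatever the replicate mean, limit read from the data; inconclusive = mean inhibition reaches the set limit but some replicate falls short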
# SKKanGAS inh: SKKanGAS growth inhibition; S. pyogenes SKKanGAS, kanamycin growth, BacTiter-Glo, 6 h; inhibition, % at 7.5 µM; 300,000 tested, 1.3% active;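 active = mean replicate score, as percent of positive control median, at least 50; inconclusive = mean below 50 but one replicate at or above 50; inactive = mean and every replicate below 50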;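 note: strain carries kanamycin resistance gene driven by streptokinase promoter and grows in 40 µg/ml kanamycin; loss of luminescence reflects streptokinase promoter inhibition or plain growth inhibition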
# Hits are given with their value; n = inactive; u = inconclusive; x = not tested or not shown.
SMILES,tim23-1 inh,TIM10 inh,tim10-1 inh,NALP3 yeast inh,PfHsp90 yeast 2,SKKanGAS inh
COc1cc(NC(=O)[C@H]2CCCN2S(=O)(=O)c2cccc3cccnc23)cc(OC)c1OC,n,n,n,n,n,x
CCOC(=O)c1sc(NC(=O)CNCc2cccnc2)c(C(=O)OCC)c1C,n,n,n,n,n,n
C=C1CCN([C@H](C(=O)O)C(C)C)S(=O)(=O)c2ccccc21,n,n,n,n,x,n
CN1C(=O)/C(=C2\SC(N)=NC2=O)c2ccccc21,n,n,n,n,n,n
COCC(=O)N1CCC(Oc2ccc(C(=O)N3C[C@H]4CC[C@H]3C4)cc2)CC1,n,n,n,n,n,n
O=C(CCN=C1NS(=O)(=O)c2ccccc21)OCc1ccccc1,n,n,n,n,n,n
CCn1c(SCC(=O)N2CCC(C)CC2)nc2c1c(=O)n(C)c(=O)n2C,n,n,n,n,n,n
NC1=NC(c2cccc(Cl)c2)N(CCc2ccc(F)cc2)C(N)=N1 (stereo not given),n,n,n,n,n,n
CC(=O)NC(=S)Nc1cccc([N+](=O)[O-])c1,n,n,n,n,n,n
COc1ccc(-c2cc(CC3(C(=O)O)CCN(C(=O)OC(C)(C)C)CC3)on2)c(OC)c1,n,n,n,n,n,n
CCOC(=O)c1c(NC(=O)COC(=O)c2ccc(C)s2)sc2c1CC(C)(C)NC2(C)C,n,n,n,n,n,63
Cc1nn(-c2ccccc2)c(Cl)c1C1C(C#N)=C(N)OC2=C1C(=O)CC(C)(C)C2 (stereo not given),n,n,n,n,n,84.9
O=C(NNC(=S)Nc1ccc(F)cc1F)c1ccco1,n,n,n,n,n,n
COc1ccc(NC(=O)c2cccnc2N2CCOCC2)cc1,n,n,n,n,n,n
COC(=O)C1=C(C)OC(N)=C(C#N)C1c1cccnc1 (stereo not given),n,n,n,n,n,n
C=C(C)Cc1c(C)c(C#N)c2nc3ccccc3n2c1NCCCN(C)C,n,n,n,n,x,n
O=c1c2ccccc2c(-c2ccccc2)nn1Cc1c(Cl)cccc1Cl,n,n,n,n,n,75
Nc1cc2c(cc1[N+](=O)[O-])-c1ccccc1C2=NO,x,x,x,x,128,x
CC1CCC(C(=O)c2c(O)c3ccccc3oc2=O)CC1 (stereo not given),n,n,n,n,n,53
O=[N+]([O-])c1cc(Br)cc(C=Nc2ccc3c(c2)OCO3)c1O,n,n,n,n,n,54.3
COc1cc(OC)cc(C(=O)Nc2ccc(-n3cnnn3)c(C)c2)c1,n,n,n,n,x,n
COCCN1C(=O)/C(=C/c2ccc(OCc3ccc(C(=O)O)cc3)c(OC)c2)SC1=Nc1ccccc1,n,n,n,n,n,91
O=C(Nc1ccc(F)cc1)c1nc2c(nnn2Cc2cccc3ccccc23)c(=O)[nH]1,n,n,n,n,n,62
C[C@H]1COc2c(C3(N)CC3)c(F)cc3c(=O)c(C(=O)O)cn1c23,x,x,x,x,x,66
COc1ccc(NC(=S)N=Nc2c(O)[nH]c3ccccc23)cc1,n,n,n,n,n,94.8
SMILES,tim23-1 inh,TIM10 inh,tim10-1 inh,NALP3 yeast inh,PfHsp90 yeast 2,SKKanGAS inh
CC1CCCN(C(=O)CCS(=O)(=O)c2cc3c(cc2Cl)NC(=O)CO3)C1 (stereo not given),n,n,n,n,n,n
COC(=O)c1c(NC(=O)CS(=O)(=O)c2ccccc2)sc(C)c1C,n,n,n,n,n,n
Cc1c(CCC(=O)NCCCn2ccnc2)c(=O)oc2c(C)c3oc4c(c3cc12)CCCC4,n,n,n,n,x,n
CCOc1ccc(C2/C(=C(\O)c3ccc4c(c3)OCCO4)C(=O)C(=O)N2Cc2cccnc2)cc1OCC (stereo not given),n,n,n,n,n,n
Cc1cc(/C=C2\C(=N)N3N=C(S(C)(=O)=O)SC3=NC2=O)c(C)n1Cc1ccccc1,n,n,n,n,n,54
COc1ccc(C(=O)NC(=S)NNC(=O)c2ccc(NC(=O)C(C)C)cc2)cc1,n,n,n,n,n,57
O=C(c1noc2c1CCc1ccccc1-2)N1CCOCC1,n,n,n,n,n,n
Cc1cc(C)nc(SCC(=O)NC2=NN=C(c3ccc(Br)cc3)CS2)n1,n,n,n,n,x,99
Cc1c(N/N=C(\C#N)C(=O)c2ccc(Cl)cc2)c(=O)n(-c2ccccc2)n1C,x,x,x,x,n,100
CCc1ccc(OCC(=O)NNC(=S)NC(=O)C2CCCCC2)c(Br)c1,n,n,n,n,n,90
COc1cc(N=c2c([N+](=O)[O-])nn(-c3ccc4c(c3)OCCO4)n2O)cc(OC)c1,n,n,n,n,n,73
Nc1c(S(=O)(=O)c2ccccc2)c2nc3ccccc3nc2n1/N=C/c1cccc(O)c1,n,n,n,n,n,56
Cc1sc2ncnc(N/N=C/c3ccccc3O)c2c1C,x,x,x,x,101,94
COc1ccccc1-n1c(SCC(=O)Nc2ccc(Br)cc2)nc(O)cc1=O,n,n,n,n,n,64
CN(C(=O)C1CCN(S(=O)(=O)c2ccccc2[N+](=O)[O-])CC1)C1CCCCC1,n,n,n,n,x,x
Cc1cc(C(F)F)nn1CC(=O)NC1C(=O)N2C(C(=O)O)=C(CSc3nnnn3C)CSC12 (stereo not given),n,n,n,n,n,119
CCN(CC)c1ncccc1C(=O)NCc1cccs1,n,n,n,n,n,n
CN(Cc1cnc2nc(N)nc(N)c2n1)c1ccc(C(=O)N[C@@H](CCC(=O)O)C(=O)O)cc1,n,n,n,n,n,89
CCOC(=O)C1CCN(c2cc3c(cc2NC(=O)c2ccccc2F)n(C)c(=O)n3C)CC1,n,n,n,n,n,n
COc1cc(/C=N/NC(=O)c2cncc(Br)c2)cc([N+](=O)[O-])c1O,n,n,n,n,n,108
CN(C)c1ccsc1C(=O)NNS(=O)(=O)c1ccc(Cl)cc1,n,n,n,n,n,n
CC(C)Oc1cccc(C(=O)C2CCCN(C(=O)c3cncs3)C2)c1 (stereo not given),n,n,n,n,n,n
O=C(Nc1ccc(-c2cccc(F)c2)cc1)C1CCCN(Cc2ccccn2)C1 (stereo not given),n,n,n,n,n,51.8
O=C(c1ccc2c3c(cccc13)CC2)C1CCCN(Cc2ccccn2)C1 (stereo not given),n,n,n,n,n,69.4
S=C(Nc1ccc(Oc2ccc(NC(=S)NC3CCCCC3)cc2)cc1)NC1CCCCC1,n,n,n,n,n,n
Cc1cccc(-c2oc3ccccc3c2-c2ccc3c(c2)OCO3)c1,x,x,x,x,n,52.2
CCc1cc2c(=O)oc(-c3ccccc3F)nc2s1,n,n,n,n,n,n
Cc1ccc(C(=O)N2CCCC(C(=O)c3ccc(Cl)cc3C)C2)cn1 (stereo not given),n,n,n,n,n,n
COc1ccccc1OCCCn1c(C)c(C#N)c2ccccc21,n,n,n,n,n,62
Cc1sc2ncnc(N3CCC(C(=O)Nc4ccc(Cl)c(Cl)c4)CC3)c2c1C,n,n,n,n,n,x

# Source: PubChem BioAssay
